# In all, about 340,000 compounds went through this assay and about 6,400 (1.9%) were called active. Inconclusive results (about 4%) are left out. The call rests on the fitted dose curve; in most records, active means well fitted falling curve with a large enough effect; inconclusive means small, poorly fitted or top-dose-only effect; inactive means no such curve, though single readings can be large or run the other way. Many of the other results were omitted from the sample, so actives are more common in it than they were.
# Target: ATP-dependent Clp protease proteolytic subunit (Bacillus subtilis (strain 168)) (UniProt P80244)
# Assay: qHTS Assay for Activators of ClpP; further: the source files actives as falling curves though it sought activators and does not explain the sign; nearly all actives have a fitted effect of over 65% in size
# Details: purified B. subtilis ClpP, FRET peptide cleavage, 20 min; series mostly up to 57.5 µM; activity change, negative = active: at the top concentration
# Summary of the method: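 Purified B. subtilis ClpP, 10 microg/mL final in Tris/HCl pH8 with KCl, BSA, glycerol and Tween-20, cleaved an Abz/nitrotyrosine-quenched decapeptide. Fluorescence (ex 320, em 430) was read at 0 and 20 min at room temperature. Delta was normalized to 5.8 microM ADEP and DMSO/no-enzyme controls.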
# Potency means the concentration at half of the fitted maximal effect.
# Sequence of ATP-dependent Clp protease proteolytic subunit (Bacillus subtilis (strain 168)) (P80244 whole entry, looked up): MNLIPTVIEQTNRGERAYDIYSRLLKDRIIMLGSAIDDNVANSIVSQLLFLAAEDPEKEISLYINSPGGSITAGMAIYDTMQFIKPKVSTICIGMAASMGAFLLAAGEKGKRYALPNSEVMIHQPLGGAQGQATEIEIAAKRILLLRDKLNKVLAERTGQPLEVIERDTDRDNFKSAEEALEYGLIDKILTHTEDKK
Compound,"activity change, negative = active",Potency
COc1ccc(S(=O)(=O)N2CCOCC2)cc1NC(=O)CC1CC2CCC1C2 (centres undefined),-3.72% (inactive),–
O=C(NC(c1ccc(Cl)cc1)c1cnccn1)C1CCN(Cc2ccc(Cl)cc2)CC1 (centres undefined),0.881% (inactive),–
COc1cccc(NC(=O)CN(C)C(=O)c2cc(Cl)nc3ccccc23)c1,-5.28% (inactive),–
Cc1cc2cc3n(c2nn1)N=C(Cl)CC3,4.2% (inactive),–
FC(F)(F)c1cccc(-c2nc3ccccc3n2C(c2ccccc2)c2nc3ccccc3[nH]2)c1 (centres undefined),4.78% (inactive),–
O=C(NCC(c1cccs1)N1CCOCC1)c1cc(-c2ccccn2)nc2ccccc12 (centres undefined),-5.18% (inactive),–
COc1cc2c(C(=O)O)c(C)n(C)c2c2ccccc12,3.23% (inactive),–
N#Cc1c(N)n(CCOC(=O)c2ccc(Cl)cc2)c2nc3ccccc3nc12,–,28.2 µM (active)
CCCCN(CCCNC(=O)c1cc(Nc2ccccc2OC)nc2ccccc12)c1ccccc1,–,17.8 µM (active)
COCCn1c(SCC(=O)Nc2ccc(F)cc2F)nc2c(c1=O)SCC2,1.65% (inactive),–
Cc1ccc(C(=O)/C=C/c2c(C)nn(-c3ccccc3)c2Cl)cc1,–,6.31 µM (active)
CCc1ccc(-c2cc(C(=O)NN3CCN(C)CC3)c3ccccc3n2)cc1,–,31.6 µM (active)
CCc1nc2ccc(C(=O)Nc3cc(-c4ccccc4)ccc3OC)cn2c1N(CC)CC(=O)N(C)C,4.3% (inactive),–
Cc1ccc(O)c(/C=N/NC(=O)COc2ccc3c(C)cc(=O)oc3c2)c1,3.75% (inactive),–
CCOC(=O)C(=Cc1ccccc1)C(=O)c1ccccc1,-0.195% (inactive),–
CC(=O)Oc1ccc(-c2nc3c(C)cccc3c(=O)o2)cc1,-2.1% (inactive),–
C=CCc1cccc2cc(C(=O)N3CCN(C(=O)OCC)CC3)c(=O)oc12,-12.7% (inactive),–
Cc1ccccc1S(=O)(=O)NC(=O)C1(C)CCN1C(=O)C1(c2ccccc2)CCCC1 (centres undefined),-0.858% (inactive),–
O=C(C(=O)N1CCN(c2ccccc2)CC1)c1ccc2c(c1)OCO2,0.571% (inactive),–
Cc1nc2c(OCc3cccc(Cl)c3)cccn2c1N(C)CC1CC1,-11.2% (inactive),–
CC1=CC(C)(C)N(C(=O)CSc2nnc(-c3ccccc3)o2)c2ccc(C)cc21,-0.107% (inactive),–
COc1ccc(-c2cc(NC=O)c3ncc(-c4ccccc4)n3c2)cc1OC,-27.2% (inactive),–
Cc1cc(=O)oc2ccc(OCC(=O)O)cc12,–,31.6 µM (active)
O=C(/C=C/c1ccc(Cl)cc1)Nc1ccc(Br)cn1,–,25.1 µM (active)
COc1ccc(/C=C2\SC(=O)N(CCC(=O)NC3CCS(=O)(=O)C3)C2=O)cc1 (centres undefined),0.178% (inactive),–

Compound,"activity change, negative = active",Potency
CCCCC[C@H](C)N1C[C@@H](COCc2ccccc2)Oc2cc(N3CCC[C@@H]3CO)ccc2S1(=O)=O,-18.2% (inactive),–
Cc1ccccc1S(=O)(=O)NC(=O)C1(C)CCN1C(=O)Cc1ccc(Cl)cc1Cl (centres undefined),-3.3% (inactive),–
CCOc1ccc(Cl)cc1-c1cc(C(=O)NCc2cccs2)[nH]n1,0.129% (inactive),–
O=C(c1ccccc1)N1CCN(c2cc(-c3ccccc3)nc3cc(-c4cccc(Cl)c4)nn23)CC1,-45.3% (inactive),–
CC(C)(C)NC(=O)COc1ccc(CNc2ccc3[nH]c(=O)[nH]c3c2)cc1,–,22.4 µM (active)
COc1cc(C(O)c2nc(-c3cnn(C)c3)cs2)ccc1F (centres undefined),-2.24% (inactive),–
O=C(COC(=O)/C=C/c1ccc(Cl)cc1)NC1CCS(=O)(=O)C1 (centres undefined),-0.845% (inactive),–
COc1cc2c(cc1NC(=O)CN1CCN(S(=O)(=O)c3ccc(F)cc3)CC1)oc1ccccc12,–,11.2 µM (active)
COc1ccc(/C=C/c2ccccn2)cc1OC,4.51% (inactive),–
COCCN(Cc1ccco1)C(=O)Cn1ncc2c([nH]c3ccccc32)c1=O,4.44% (inactive),–
CCc1nc(Nc2ccc(NC(C)=O)cc2)c2oc3ccccc3c2n1,35.9% (inactive),–
O=C(NCc1ccccn1)c1cnc2sccn2c1=O,–,28.2 µM (active)
O=C(CCC1CCCN(C(=O)Cc2ccc(F)cc2)C1)N1CCN(c2ccccn2)CC1 (centres undefined),-1.11% (inactive),–
O=C(O)c1cc(S(=O)(=O)N(Cc2ccccc2)c2cccc(C(F)(F)F)c2)ccc1Cl,0.0784% (inactive),–
CCc1nc2ccc(C(=O)NCc3ccc(OC)cc3)cn2c1N(CC)Cc1cccc(Br)c1,-26.8% (inactive),–
Cc1ccc(F)c(S(=O)(=O)NC(=O)C2(C)CCN2C(=O)CCc2cccs2)c1 (centres undefined),-0.445% (inactive),–
COc1cccc(C(O)c2nc(-c3ccc(C)c(C)c3)cs2)c1 (centres undefined),-3% (inactive),–
Cc1nc(NCc2ccccc2)c(C(N)=O)c2c1COC(C)(C)C2,–,22.4 µM (active)
O=[N+]([O-])c1ccc(/C=C/c2ccc3cccnc3c2)cc1,-3.98% (inactive),–
COc1ccc(CCNC(=O)c2cc3cccc4c3n2CC(C)S4)c(OC)c1OC (centres undefined),–,31.6 µM (active)
CCc1cc(Br)ccc1NC(=O)C1CCCO1 (centres undefined),0.0691% (inactive),–
CCC(C)(C)NC(=O)C(c1cccn1C)N(Cc1ccc(C)cc1)C(=O)Cn1nnc2ccccc21 (centres undefined),–,31.6 µM (active)
OCCc1ccc(NCCc2ccco2)cc1,-2.59% (inactive),–
O=S(=O)(c1ccc(F)cc1)N1CC=C(c2ccccc2)CC1,0.167% (inactive),–
Cc1ccc(C2C=C(c3ccc(Cl)cc3)Nc3nc(NC(=O)CCC(=O)O)nn32)cc1 (centres undefined),–,6.31 µM (active)

Compound,"activity change, negative = active",Potency
COc1cc2nc(Cl)nc(NC3CC3)c2cc1OC,-8.73% (inactive),–
O=C(COc1ccccc1Cl)Nc1ccc2nc(SCC(=O)N3CCCC3)sc2c1,-14.3% (inactive),–
COCCCn1c(CCC(=O)O)ccc1-c1ccc(F)cc1,–,31.6 µM (active)
CCOc1ccc(NC(=O)N(CC(C)C)CC(C)C)cc1,0.546% (inactive),–
O=C1Nc2ccccc2-n2nnnc2C1N1CCN(c2cccc(C(F)(F)F)n2)CC1 (centres undefined),-20% (inactive),–
CCCc1nc2ccccc2c(=O)n1NC(=O)c1c(O)c2ccccc2[nH]c1=O,-15.9% (inactive),–
CC(=O)Nc1cc(C(=O)NCc2ccc(F)cc2)ccc1Sc1ccc(F)cc1,0.223% (inactive),–
O=[N+]([O-])c1cccc2ncccc12,-1.58% (inactive),–
Cc1nn(CC(=O)NCC2CCCO2)c(=O)c2cc3ccccc3n12 (centres undefined),3.78% (inactive),–
COc1ccc(CC(N)c2csc(NC(=O)Nc3ccc(C(C)C)cc3)n2)cc1 (centres undefined),-0.479% (inactive),–
COc1ccc(N2c3ccccc3CN(Cc3ccccc3)[C@@H](C)[C@H]2Cc2ccc(-c3ccccc3)cc2)cc1,-15.5% (inactive),–
O=C(OCc1ccccc1)N1CCC2CC1c1ccc(-c3ccc4c(c3)OCO4)cc12 (centres undefined),-29.7% (inactive),–
CC(=O)C1=CCC(c2ccccc2)N(S(=O)(=O)c2ccc(C)cc2)C1 (centres undefined),-14% (inactive),–
Cc1cccc(C)c1NC(=O)CN1CCN(c2ccc(F)cc2)CC1,-2.54% (inactive),–
COc1cc(NC(=O)c2cc(-c3ccc(F)cc3OC(C)C)n[nH]2)cc(OC)c1OC,-3.06% (inactive),–
CC(=O)c1ccc[n+](C(C)CCC(C)[n+]2cccc(C(C)=O)c2)c1 (centres undefined),-0.892% (inactive),–
Cc1ccc(-c2nc3c(Cl)cc(C(F)(F)F)cn3c2Cc2cccc(Cl)c2)cc1,-12.4% (inactive),–
O=C(OCC(=O)N1CCN(C(=O)c2ccco2)CC1)c1cccc(O)c1,-2.53% (inactive),–
N=c1oc2ccccc2cc1C(=O)NCc1ccccc1,0.202% (inactive),–
O=c1[nH]c2ccccc2n1C1CCN(CCOc2ccccc2)CC1,1.5% (inactive),–
CCOc1ccc(CCN2C(=O)C(=O)N([C@@H](Cc3ccc(O)cc3)CN3CCC[C@H]3CN3C(=O)C(=O)NC[C@@H]3CC(C)C)C[C@@H]2Cc2ccccc2)cc1,-1.5% (inactive),–
COc1cc2[nH]c(=O)n(Cc3ccc(C(=O)NCc4ccc(C)cc4)cc3)c(=O)c2cc1OC,–,10 µM (active)
Cc1ccc(-c2ccc(CN3C(C(C)C)C(=O)N(Cc4cn(CCC5OCCO5)nn4)CCS3(=O)=O)cc2)cc1 (centres undefined),-0.425% (inactive),–
CN(C)c1ccc(/C=N/NC(=O)c2ccc(Cn3cc(Br)cn3)o2)cc1,-1.66% (inactive),–
O=C(COC(=O)C1(c2ccc(F)cc2)CCCC1)N1CCNC1=O,-1.05% (inactive),–

Compound,"activity change, negative = active",Potency
c1ccc(Cn2nnc3c(N4CCCCC4)ncnc32)cc1,0.615% (inactive),–
C=CCn1c(SCn2nnc3ccccc3c2=O)nnc1-c1ccc(Cl)cc1,-1.24% (inactive),–
Cc1cc(=O)oc2cc(OC(C)C(=O)NCCc3ccc(S(N)(=O)=O)cc3)ccc12 (centres undefined),3.63% (inactive),–
Cc1noc(C)c1-c1ccc(C(=O)NCc2ccncc2)c2occc12,4.3% (inactive),–
COc1ccc(Cl)cc1NC(=O)CNc1ccccc1F,1.27% (inactive),–
CCN1CCCC1CNc1ncnc2c1[nH]c1ccc(F)cc12 (centres undefined),–,28.2 µM (active)
CC(C)C1CCN(C(=O)C2CCC(=O)N(C3CCCCCC3)C2)CC1 (centres undefined),1.03% (inactive),–
NNC(=O)C1CCCn2c1nc1sc3c(c1c2=O)CCCC3 (centres undefined),-3.47% (inactive),–
C(=Nc1ccc(/C=C/c2ccnc3ccccc23)cc1)Nc1ccc(/C=C/c2ccnc3ccccc23)cc1,-6.68% (inactive),–
O=S1(=O)CC(N2CCC(Cc3ccccc3)CC2)CN1Cc1ccccc1 (centres undefined),-0.381% (inactive),–
CCCc1c(-c2ccccc2F)ncn1Cc1ccccc1OC,-0.97% (inactive),–
CCOC(=O)c1cc2cc(OC)ccc2n1C1CCN(C)CC1,4.63% (inactive),–
O=C1c2ccccc2C(=O)N1c1cccc2ccccc12,–,7.94 µM (active)
CN1CCN(c2oc(-c3ccc(COc4ccc(Cl)cc4)o3)nc2C#N)CC1,–,35.5 µM (active)
COc1cccc(-c2cnc3c(NC(C)=O)cc(-c4cc(F)ccc4OC)cn23)c1,-4.6% (inactive),–
O=C(Nc1ccccc1)N1CCN(C2c3ccccc3-c3ccccc32)CC1,–,31.6 µM (active)
Cc1cc(OC(C)C(=O)NC2CC(C)(C)NC(C)(C)C2)c2c(C)cc(=O)oc2c1 (centres undefined),3.98% (inactive),–
CC(=O)Nc1cccc(-c2cc(NC(C)=O)c3ncc(-c4ccccc4)n3c2)c1,5.02% (inactive),–
Cc1nccn1-c1ccc(NC(=O)[C@H]2O[C@@H](n3ccc(=O)[nH]c3=O)[C@H](O)[C@@H]2O)cc1,2.72% (inactive),–
CC(C)(C)c1ccc(OCC(=O)N2CCC(c3nc4ccccc4s3)CC2)cc1,0.0567% (inactive),–
O=c1cc(O)nc(SCc2ccccc2Cl)[nH]1,–,28.2 µM (active)
O=C(O)CCC(=O)N(Cc1ccccc1)Cc1ccccc1,1.29% (inactive),–
CC(=O)OCC(C)n1c(=O)c2ccccc2n1C(C)=O (centres undefined),7.13% (inactive),–
CCc1cc(=O)oc2cc(C)cc(OCC(=O)N3CCC[C@@H]3C(=O)O)c12,4.5% (inactive),–
